From PubChem
Shown are actives, neighbours in structure and some others; about 19% of the full set was active somewhere.
HT1080 IDH1KD tx – HT-1080 IDH1 knockdown cell toxicity (counter line) | Potency, µM (top dose mostly 46.1 µM), without a hit: at the top dose activity, negative = toxicity, most hits filed as cytotoxic | HT-1080 IDH1 knockdown viability, ATP luminescence, 48 h | hit rate 2% among 360,000;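 note: potency is the fitted concentration of half-maximal effect; 0% = DMSO wells and -100% = cell-free medium wells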
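Knockdown cells (IDH1KD HT-1080) received compounds 2 h after plating at 750 cells/well and were kept 48 h at 37 °C in 5% FBS RPMI. A CellTiter-Glo luminescence read gave % activity for curve fitting.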
DT40 TDP1 CPT – DT40-hTDP1 cell growth loss with CPT; chicken DT40 Tdp1-/-;hTDP1 cells + 20 nM CPT, ATP luminescence, 48 h; hit rate 12% among 420,000; Potency, µM (top dose mostly 46.2 µM), for the others: at the top dose activity change, negative = growth inhibition, usual class: inhibitors; note: potency is the fitted concentration of half-maximal effect; nearly all actives have a fitted effect of over 55% in size
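Chicken DT40 Tdp1-/- cells stably complemented with human TDP1 were seeded at 400 cells/well in medium containing 20 nM camptothecin, exposed to pin-transferred compounds, and grown at 37 °C for at least 48 hr. Viability was read as ATP luminescence.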
IL-1B inflam inh – inflammasome signaling inhibition, IL-1 beta readout | activity change, % at 57.5 µM | hit rate 4.7% among 360,000 | THP-1 LPS/ATP IL-1B secretion, AlphaLISA, 16 h; stronger effect = lower value | AID 743279; in the data active = activity change below about -50%; inconclusive = mostly about -30% to -49%
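Secreted IL-1B measured by AlphaLISA bead assay after 16 h compound exposure of THP-1 cells; compounds (final up to 57.5 uM) added 1 h before LPS (250 ng/mL) and ATP (1.25 mM) stimulation; lower signal means less secretion.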
HT1080-NT tox – kills 2HG-producing HT-1080-NT fibrosarcoma cells. HT-1080-NT fibrosarcoma viability, CellTiter-Glo ATP luminescence, 48 h. Potency, µM (doses to about 46.1 µM), inactives show top-dose activity, negative = less viability, most hits filed as cytotoxic. hit rate 1.6% among 360,000. AID 686970;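 note: NT is the 2HG producing partner of a matched IDH1 knockdown line; potency is the fitted concentration of half-maximal effect; 0% = DMSO-treated cells and -100% = media-only wells without cells; nearly all actives have a fitted effect of over 55% in size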
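Read-out is CellTiter-Glo luminescence after 10 minutes at room temperature, following 48 hours' compound treatment of HT-1080-NT cells (750 cells/well, RPMI, 5% FBS, 37 degrees C).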
TDP1 cell noCPT – qHTS for Inhibitors of human tyrosyl-DNA phosphodiesterase 1 (TDP1): qHTS in cells in absence of CPT. DT40 Tdp1-/- hTDP1 cells, no CPT, ATP luminescence, 48 h. Potency, µM (highest dose often 46.2 µM), for inactives: at the highest dose activity change, negative = growth inhibition, usual class: inhibitors. hit rate 15% among 420,000; note: potency is the fitted concentration of half-maximal effect; nearly all actives have a fitted effect of over 55% in size
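Seeded 400 DT40-hTDP1 cells/well (vehicle DMSO, no 20 nM CPT); pinned compounds; ≥48 hr at 37 °C; CellTiter-Glo luminescence as viability measure.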
Numbers without * were called inactive; u = inconclusive; x = not tested or not shown; [ ] = remark or other dose. Unless noted, calls come from the whole dose curve; as a rule, active = well fitted curve in the direction sought with a large enough effect; inconclusive = small, poorly fitted or top-dose-only effect, or another doubt; inactive = no such curve, though single readings can be large; an effect the other way counts as inactive or inconclusive. Unless noted, % is set by controls: 0 for no effect and ±100 for the full control effect.

SMILES	HT1080 IDH1KD tx	DT40 TDP1 CPT	IL-1B inflam inh	HT1080-NT tox	TDP1 cell noCPT
CCS(=O)(=O)N1CCC(C(=O)NCCC2=CCCCC2)CC1	3%	-9%	-7	14%	5%
CCCC1(CCC)NC(=O)N(CC(=O)Nc2ccc3c(c2)OCCO3)C1=O	12%	-2%	-10	15%	-3%
CN(CC(=O)Nc1ccccc1C(F)(F)F)C(=O)CSc1nnc(-c2ccncc2)n1C	0%	2%	8	11%	0%
CN(Cc1ccccc1)C(=O)c1[nH]cnc1C(=O)Nc1ccc(Cl)cc1	-1%	u	-28	u	23µM*
COc1ccc(C(=O)COC(=O)c2ccc(OC)c(OC)c2)cc1OC	2%	-9%	-24	14%	-24%
COc1cccc(/C=N/NC(=O)c2cnccn2)c1O	16µM*	u	76	u	u
CC(=O)c1ccc(N2CCN(C(=O)c3ccc(-c4ccccc4)cc3)CC2)cc1	-9%	u	3	-8%	13µM*
CCOC(=O)N1CCN(S(=O)(=O)N2CCCC(C(=O)NCc3cccc(OC)c3)C2)CC1 (stereo not drawn)	5%	u	7	-1%	u
COc1ccc(NS(=O)(=O)c2ccc(C(=O)N3CCN(Cc4ccccc4)CC3)cc2)cc1	-11%	12µM*	-3	-12%	u
COc1ccc(C2=CSC3=C(C(=O)c4cccc(S(=O)(=O)N(C)C)c4)CCN23)cc1	5%	23µM*	15	1%	16µM*
CCN(CC)S(=O)(=O)c1ccc(OC)c(NC(=O)c2ccc([N+](=O)[O-])cc2)c1	-8%	u	u	0%	u
CCN(C(=O)CN1CCCC(C)C1)c1c(N)n(Cc2ccccc2)c(=O)[nH]c1=O (stereo not drawn)	-1%	1%	34	1%	5%
CN(CC(=O)Nc1c(Cl)cccc1Cl)C(=O)CCNS(=O)(=O)c1ccccc1C(F)(F)F	23%	u	-4	4%	u
Cc1cc(C)c(NC(=O)Cn2nnc3sc4c(c3c2=O)CCC(C(C)(C)C)C4)c(C)c1 (stereo not drawn)	x	15µM*	x	x	21µM*
COc1ccccc1CN1C2CCCC1CC(NC(=O)/C=C/c1ccccc1)C2 (stereo not drawn)	-25%	u	-77*	-15%	u
CCC(C)Nc1nc2c(c(=O)[nH]c(=O)n2C)n1CCOc1ccccc1 (stereo not drawn)	-11%	21µM*	0	-15%	u
C/C(=N\NC(=O)COc1cccc(C)c1)c1ccc2ccccc2c1O	u	u	72	21µM*	u
N#Cc1c(SCc2ccccc2)sc(C(=O)c2ccccc2)c1N	-1%	6%	12	u	-1%
COc1ccccc1-[n+]1c(C)cc(/C=C2\Sc3ccccc3N2C)cc1C	0.58µM*	0.065µM*	-63*	2.6µM*	0.021µM*
CCc1ccc(NC(=O)CC2C(=O)N(c3ccc(C)cc3)C(=O)N2CCc2ccncc2)cc1 (stereo not drawn)	-14%	u	-3	-21%	23µM*
Cc1ccc(C)n1C1CCS(=O)(=O)C1 (stereo not drawn)	-15%	u	-16	-20%	u
COc1ccc(OC)c(S(=O)(=O)N2CCC(C(=O)Nc3cccc(C(F)(F)F)c3)CC2)c1	-28%	18µM*	-8	-25%	15µM*
O=C(C1=C[C@H](c2csc3ccccc23)C[C@H](OCc2ccc(CO)cc2)O1)N1CCN(Cc2ccc3c(c2)OCO3)CC1	-1%	16µM*	u	-12%	u
CSc1cccc(NC(=O)C2CCN(S(=O)(=O)c3ccc(F)cc3)CC2)c1	u	u	-2	-28%	21µM*
COc1ccc2c(c1)nc(-c1cccc(Br)c1)c(=O)n2C(c1ccccn1)c1nc2ccccc2[nH]1 (stereo not drawn)	-13%	u	-2	-5%	u
SMILES	HT1080 IDH1KD tx	DT40 TDP1 CPT	IL-1B inflam inh	HT1080-NT tox	TDP1 cell noCPT
Nc1ccn(CC(=O)NCCNc2ccc([N+](=O)[O-])cn2)c(=O)n1	3%	u	-9	-18%	-8%
COc1ccc(C2N(Cc3ccccc3)CC(=O)N2/N=C(\C)c2ccccc2)cc1 (stereo not drawn)	11%	-14%	6	12%	-8%
Cc1cc2oc(=O)c(CC(=O)NCCCO)c(C)c2c2occ(C(C)(C)C)c12	-2%	u	-2	-6%	-28%
CCOC(=O)C(C)NC(=O)C(NC(=O)C1CCC(CC)CC1)C(C)C (stereo not drawn)	-1%	15µM*	6	1%	u
CSCCC(NS(=O)(=O)c1ccc(C)cc1)C(=O)N1CCCCCCC1 (stereo not drawn)	6%	u	-4	0%	16µM*
COc1ccc(-c2cc(C(=O)Nc3ccc(OC)c(OC)c3)[nH]n2)c(C)c1	-13%	u	u	-23%	u
Cc1cc(-n2c(=O)[nH]c(=O)n(C)c2=O)ccc1Oc1ccc(S(=O)(=O)C(F)(F)F)cc1	x	u	x	x	17µM*
CN1C(=O)c2ccccc2Sc2ccc(NC(=O)COc3ccc(F)cc3)cc21	x	16µM*	x	x	7.3µM*
CCc1nc2ccccc2c(NC(=O)CN2CCC(C)CC2)c1C	-9%	0%	-14	-4%	u
COc1ccc(NC(=O)c2sc3ncnc(N4CCN(c5ccccn5)CC4)c3c2C)cc1Cl	1%	21µM*	u	-10%	5.8µM*
Cc1ccsc1CN(C)C(=O)CN1C(=O)NC2(CCCc3ccccc32)C1=O (stereo not drawn)	-1%	-22%	-14	1%	-6%
CCOCCOC(=O)c1[nH]c2c(c1C)C(=O)CC(c1ccc(N(C)C)cc1)C2 (stereo not drawn)	u	23µM*	2	1%	u
O=c1[nH]c(=O)n(C2CCCCC2)c(O)c1C1=Nc2ccccc2SC(c2ccccc2)C1 (stereo not drawn)	x	-9%	x	x	-12%
CCCN(Cc1cccs1)C(=O)Nc1cc(Cl)ccc1C	x	u	x	x	23µM*
Cc1cccc(N2CCN(C(=O)C(Cc3ccccc3)NC(N)=O)CC2)c1C (stereo not drawn)	11%	-29%	15	25%	-19%
CC(=O)NC12CC3CC(C1)CC(C(=O)N1CCN(c4ncccn4)CC1)(C3)C2	0%	12%	-8	-1%	-19%
COc1ccc(C=O)cc1COc1ccc2c(c1)OCO2	23µM*	3.7µM*	47	u	4.6µM*
C[C@@H]1CN(Cc2ccc3c(c2)CN(Cc2cccc4cccnc24)CCO3)C[C@H](C)O1	x	1%[9.04 µM]	x	x	u
COCCn1c(=N)c(C(=O)NCCc2ccccc2)cc2c(=O)n3cccc(C)c3nc21	-1%	u	18	-1%	u
CC(C)(C)OC(=O)[C@H](Cc1ccccc1)NC(=O)c1nc[nH]c1C(=O)N[C@@H](Cc1ccccc1)C(=O)OC(C)(C)C	u	15µM*	-19	-19%	18µM*
C=CCOC(=O)N1CCN(c2cccc(C(F)(F)F)c2)CC1	9%	u	-14	-2%	u
CC(C)COc1ccc(C(=O)Nc2cc3nn(-c4ccccc4)nc3cc2Cl)cc1	x	1%	x	x	-1%
